# Test results as given in the supplement of paper PMC9844399.
# Where a name gives a salt, the structure may show the parent alone.
# Test system: HeLa
# Experiment: nuclear count per well, robust Z-score vs DMSO; higher = more cells (less toxicity)
# Conditions: 10 µM; 6 h
# 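Wherever MALAT1 nuclear FISH intensity, robust Z-score vs DMSO is given: High-content confocal imaging of branched-DNA amplified FISH in 384-well plates, Hoechst-defined nuclei, score is well value minus plate DMSO median over DMSO robust SD, four wells per compound.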
# 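Wherever nuclear count per well, robust Z-score vs DMSO is given: Hoechst-stained nuclei counted by automated confocal imaging of four fields per well in 384-well plates, with the robust Z-score based on the per-plate DMSO median and robust SD.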
row,SMILES,nuclear count per well
1,C[C@]12CC[C@@H]3c4ccc(O)cc4CC[C@H]3[C@@H]1CCC2=O [Estrone],-0.811
2,CC=CC1=C(C(=O)O)N2C(=O)[C@@H](NC(=O)[C@H](N)c3ccc(O)cc3)[C@H]2SC1 [Cefprozil],1.85
3,CN[C@H]1CC[C@@H](c2ccc(Cl)c(Cl)c2)c2ccccc21,0.399
4,O=C(O)CCCC=CCC1C(=O)CC(O)C1C=CC(O)CCc1ccccc1 (stereo unspecified) [17-Phenyl-trinor-prostaglandin E2],0.315
5,CC(N)=NCc1cccc(CN)c1,0.0782
6,Clc1ccc(CCC(Cn2ccnc2)Sc2c(Cl)cccc2Cl)cc1 (stereo unspecified) [Butoconazole Nitrate],1.32

# Test system: HeLa
# Experiment: MALAT1 nuclear FISH intensity, robust Z-score vs DMSO; higher = more nuclear MALAT1 lncRNA, active = -3 or less
# Conditions: 10 µM; 6 h
row,SMILES,MALAT1 nuclear FISH intensity
1,"Nc1ccc2c3c(cccc13)C(=O)NC2=O [4-Amino-1,8-naphthalimide]",-1.23 (inactive)
2,NS(=O)(=O)c1cc(C2(O)NC(=O)c3ccccc32)ccc1Cl (stereo unspecified) [Chlorthalidone],-0.245 (inactive)
3,CN(C)C[C@H](O)Cn1c2ccc(Br)cc2c2cc(Br)ccc21 (racemic) [Wiskostatin],0.573 (inactive)
4,CC12CC3CC(C)(C1)CC(N)(C3)C2,-0.532 (inactive)
5,COc1cc2nc(N(C)CCCNC(=O)C3CCCO3)nc(N)c2cc1OC (stereo unspecified) [Alfuzosin],-0.416 (inactive)
6,Cc1cccc(C)c1OCC(C)N (stereo unspecified),-0.315 (inactive)
7,CCC(C)SSc1ncc[nH]1 (stereo unspecified),-0.901 (inactive)
8,CC(c1cc2ccccc2s1)N(O)C(N)=O (stereo unspecified) [Zileuton],-0.062 (inactive)
9,CCOC(=O)C1=C(COCCN)NC(C)=C(C(=O)OC)C1c1ccccc1Cl (stereo unspecified) [Amlodipine],0.523 (inactive)
10,CC(=O)CCCCn1c(=O)c2c(ncn2C)n(C)c1=O [Pentoxifylline],0.23 (inactive)
11,CNC(=O)c1ccccc1Oc1nc(Nc2cc(OC)c(OC)c(OC)c2)ncc1Br,-0.901 (inactive)
12,CCN(CC)C(=O)/C(C#N)=C/c1cc(O)c(O)c([N+](=O)[O-])c1 [Entacapone],0.0508 (inactive)
13,CN[C@@H]1[C@H](O[C@H]2[C@H](O[C@H]3[C@H](O)[C@@H](O)[C@H](N=C(N)N)[C@@H](O)[C@@H]3N=C(N)N)O[C@@H](C)[C@]2(O)C=O)O[C@@H](CO)[C@H](O)[C@H]1O [Streptomycin Sulfate],-0.687 (inactive)
14,O=C(O)C(S)=Cc1c[nH]c2ccc(F)cc12,0.716 (inactive)
15,CCCCC(=O)N(Cc1ccc(-c2ccccc2-c2nnn[nH]2)cc1)[C@H](C(=O)O)C(C)C [Valsartan],0.00591 (inactive)
16,CCCc1nc(C(C)(C)O)c(C(=O)O)n1Cc1ccc(-c2ccccc2-c2nnn[nH]2)cc1 [Olmesartan],-0.895 (inactive)
17,CC(C(=O)O)c1cccc(Oc2ccccc2)c1 (stereo unspecified) [Fenoprofen Calcium],-0.805 (inactive)
18,COC(=O)[C@@H]1CC2=CC(=O)CC[C@]2(C)[C@@]23O[C@@H]2C[C@@]2(C)[C@@H](CC[C@@]24CCC(=O)O4)[C@H]13 [Eplerenone],1.14 (inactive)
19,CS(=O)(=O)CCNCc1ccc(-c2ccc3ncnc(Nc4ccc(OCc5cccc(F)c5)c(Cl)c4)c3c2)o1 [Lapatinib Ditosylate],3.02 (inactive)
20,Oc1ccc(/C=C/c2cc(O)cc(O)c2)cc1 [Resveratrol],-0.679 (inactive)

row,SMILES,MALAT1 nuclear FISH intensity
1,CC(C)Nc1cccnc1N1CCN(C(=O)c2cc3cc(NS(C)(=O)=O)ccc3[nH]2)CC1 [Delavirdine Mesylate],1.25 (inactive)
2,C[C@]12C=CC(=O)C=C1CC[C@@H]1[C@@H]2C(=O)C[C@@]2(C)[C@H]1CC[C@]2(O)C(=O)CO [Prednisone],-0.916 (inactive)
3,C[C@]12C=CC(=O)N[C@@H]1CC[C@@H]1[C@@H]2CC[C@]2(C)[C@@H](C(=O)Nc3cc(C(F)(F)F)ccc3C(F)(F)F)CC[C@@H]12 [Dutasteride],-0.729 (inactive)
4,COc1cc(-c2ccc(=O)[nH]n2)ccc1OC(F)F [Zardaverine],1.07 (inactive)
5,CC(=O)N[C@@H](CSC/C=C(\C)CC/C=C(\C)CC/C=C(\C)CCC=C(C)C)C(=O)O [N-acetyl-S-geranylgeranyl-L-Cysteine],0.331 (inactive)
6,O=c1ncccn1[C@@H]1O[C@H](CO)[C@@H](O)[C@H]1O [Zebularine],-0.816 (inactive)
7,O=C(CCCCCCC(=O)Nc1ccccc1)NO [Vorinostat],1.38 (inactive)
8,NCCc1ccc(O)c(O)c1,-0.825 (inactive)
9,CCCCC1=NC2(CCCC2)C(=O)N1Cc1ccc(-c2ccccc2-c2nnn[nH]2)cc1 [Irbesartan],-0.395 (inactive)
10,CC/C=C\C/C=C\C/C=C\C/C=C\C/C=C\CCCCCC(=O)O [Docosapentaenoic acid],-0.155 (inactive)
11,CC(=O)N(O)CCCCCNC(=O)CCC(=O)N(O)CCCCCNC(=O)CCC(=O)N(O)CCCCCN [Deferoxamine Mesylate],-1.42 (inactive)
12,CC(=O)OCC(CCn1cnc2cnc(N)nc21)COC(C)=O [Famciclovir],-0.574 (inactive)
13,COc1c(C)c2c(c(O)c1C/C=C(\C)CCC(=O)OCCN1CCOCC1)C(=O)OC2 [Mycophenolate Mofetil],-1.31 (inactive)
14,CC[C@]1(O)C[C@H]2CN(CCc3c([nH]c4ccccc34)[C@@](C(=O)OC)(c3cc4c(cc3OC)N(C=O)[C@H]3[C@@](O)(C(=O)OC)[C@H](OC(C)=O)[C@]5(CC)C=CCN6CC[C@]43[C@@H]65)C2)C1 [Vincristine Sulfate],0.345 (inactive)
15,C[C@]12CC[C@@H]3c4ccc(O)cc4CC[C@H]3[C@@H]1CCC2=O [Estrone],-0.942 (inactive)
16,CC=CC1=C(C(=O)O)N2C(=O)[C@@H](NC(=O)[C@H](N)c3ccc(O)cc3)[C@H]2SC1 [Cefprozil],-1.07 (inactive)
17,CN[C@H]1CC[C@@H](c2ccc(Cl)c(Cl)c2)c2ccccc21,-0.692 (inactive)
18,O=C(O)CCCC=CCC1C(=O)CC(O)C1C=CC(O)CCc1ccccc1 (stereo unspecified) [17-Phenyl-trinor-prostaglandin E2],-0.48 (inactive)
19,CC(N)=NCc1cccc(CN)c1,0.0701 (inactive)
20,Clc1ccc(CCC(Cn2ccnc2)Sc2c(Cl)cccc2Cl)cc1 (stereo unspecified) [Butoconazole Nitrate],0.588 (inactive)
